Bioassay records: PubChem, National Center for Advancing Translational Sciences (NCATS)
D1 ag: activates the human D1 dopamine receptor; activation, % at 2 µM; AID 504660; 1% of 360,000 active; HEK293 T-REx D1 cells, calcium flux, agonist mode; note: 0% is about no effect
Target sequence (P21728 whole entry, looked up): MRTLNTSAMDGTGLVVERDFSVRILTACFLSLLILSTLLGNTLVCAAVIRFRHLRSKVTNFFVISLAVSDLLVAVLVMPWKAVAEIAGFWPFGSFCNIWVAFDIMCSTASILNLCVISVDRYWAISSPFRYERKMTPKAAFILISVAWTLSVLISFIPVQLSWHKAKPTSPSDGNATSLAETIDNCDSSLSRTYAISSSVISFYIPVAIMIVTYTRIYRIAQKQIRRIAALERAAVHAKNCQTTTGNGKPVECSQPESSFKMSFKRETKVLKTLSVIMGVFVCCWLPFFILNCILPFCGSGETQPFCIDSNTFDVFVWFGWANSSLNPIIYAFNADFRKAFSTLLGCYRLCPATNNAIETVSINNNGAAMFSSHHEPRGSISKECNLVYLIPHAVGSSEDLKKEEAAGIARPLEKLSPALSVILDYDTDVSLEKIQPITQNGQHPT
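Inducible HEK293 T-REx D1 cells, force-coupled to calcium signalling, were plated at 4000 cells/well with tetracycline and held overnight at 30 C. After no-wash calcium dye loading, compound-evoked calcium rise over 180 s flagged agonists.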
D1 antagonist: human D1 dopamine receptor antagonism. P21728. HEK293 TREx D1 cells, calcium flux, dopamine EC80; active compounds read low. activity change, negative = inhibition, % at 10 µM. 3.2% of 360,000 active. AID 504652; in the data active = activity change below about -30%; note: % is set by controls: 0 for no effect and ±100 for the full control effect
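Inducible Hek293 Trex D1 cells (tetracycline, overnight, 30 C). Calcium dye 30–90 min RT. Antagonist mode: EC80 dopamine added after 180 s compound read.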
TRHR ag: agonists of human TRH receptor. TRHR cells, calcium flux fluo-8, FDSS agonist mode. activation, % at 2 µM. 0.18% of 360,000 active; note: 0% is about no effect
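Agonist-mode FDSS calcium read (Ex 480/Em 530, 1 s cycles) in 1536-well TRHR cells with fluo-8 dye, after 10-cycle baseline and 23 nL compound addition; TRH at EC20 (10 nM final) added afterwards for the enhancer phase.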
D1 PAM: enhances dopamine response at the human D1 receptor; HEK293 TREx D1 cells, calcium flux, dopamine EC20 potentiation; potentiation, % at 10 µM; 0.036% of 360,000 active; AID 504651; in the data active = potentiation above about 30%; note: 0% is about no effect
TRHR PAM: TRH receptor (human) allosteric enhancement | TRHR cells, fluo-8 calcium fluorescence, EC20 TRH enhancement | 0.66% of 360,000 active | enhancement, % at 2 µM | P34981; in the data active = enhancement above about 30%; note: 0% is about no effect
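Enhancer read-out: after compound pinning and an initial kinetic agonist-mode read, an EC20 of TRH (10 nM final) was injected and fluo-8 calcium signal (Ex 480/Em 530) followed at 1 s/cycle for 100 cycles in TRHR-expressing cells.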
Numbers without * were called inactive; · = no result shown; ! = a repeat was not active. The list is not random: actives were taken first. Their share in the collection is about 4.7%. Cut-off read from the data, not from the text of the source, unless noted: active = activation above about 30%; inactive = the rest.

SMILES	D1 ag	D1 antagonist	TRHR ag	D1 PAM	TRHR PAM
CC(=O)c1cccc(NC(=O)COC(=O)COc2ccccc2C)c1	6	-24	0	-2	-9
COc1ccc(OCCCC(=O)Nc2cccc(C(C)=O)c2)cc1	9	-47*	-1	-5	0
CCOc1ccc(C2CC(=O)Nc3c2c(=O)nc(SCc2ccccc2C)n3C)cc1OC (stereo unspecified)	-1	-6	-1	-1	-12
CCN1C(=O)C(O)(CC(=O)c2c(C)coc2C)c2ccccc21 (stereo unspecified)	0	-45*	0	-1	-3
O=C(CSc1nnnn1-c1ccccc1)CC(=O)Nc1ccc(Cl)cc1	7	-34*	0	-5	-3
COc1cc(C(=O)N2CCN(Cc3ccc4c(c3)OCO4)CC2)cc(OC)c1OC	3	-19	-1	-7	-1
Cc1ccc(OCC(=O)NNC(=S)NC(=O)C(C)(C)C)c(Br)c1	82*	-2	17	-1	-4
COc1ccc(S(=O)(=O)c2c(O)c3ccc(C(=O)NCc4ccccc4)cc3[nH]c2=O)cc1	1	3	0	0	2
COc1ccc(COc2ccccc2C(=O)NCc2ccccc2)cc1F	12	-37*	1	-3	-8
O=C(COc1ccccc1-c1nc(-c2ccccc2)no1)Nc1ccccc1[N+](=O)[O-]	0	0	-1	-1	41*
O=C(CNCCc1ccccc1)Nc1ccc(C(=O)N2CCCCC2)cc1	9	21	1	-9	0
CCOC(=O)c1ccc(NC(=O)CCc2nc(-c3ccc(C)cc3)no2)cc1	45*	1	-2	-9	15
CCCS(=O)(=O)c1nc(S(=O)(=O)c2ccc(Cl)cc2)c(N2CCC(O)CC2)s1	3	-16	0	52*	-4
O=[N+]([O-])c1ccc(N/N=C/c2c[nH]c3ccccc23)c(S(=O)(=O)Nc2ccc(Cl)cc2)c1	45*	-25	16	-7	11
CCCC1(c2ccccc2)NC(=O)N(CC(=O)Nc2cc(OC)cc(OC)c2)C1=O (stereo unspecified)	35*	7	2	·	-3
CCc1ccc(-n2c(=O)c3cccnc3n2CC(=O)N(CC)c2cccc(C)c2)cc1	14	7	1	1	-3
CCCCNC(=O)CCC1N=C2c3ccccc3N=C(SCC(=O)NCCc3ccc(OC)c(OC)c3)N2C1=O (stereo unspecified)	2	0	0	1	1
CCCOc1ccc(C(=O)NNC(=S)NC(=O)c2cccs2)cc1	104*	-26	13	11	-2
COc1ccc(N(C)S(=O)(=O)c2ccc3c(c2)n(C)c(=O)c(=O)n3C)cc1	-2	6	-1	-2	-3
COc1ccccc1CNS(=O)(=O)c1ccc2c(c1)CC(C)N2C(=O)C1CCC1 (stereo unspecified)	20	-32*!	0	-17	-7
Oc1ccc(Cl)cc1N=Cc1sc2ccccc2c1Cl	0	3	1	-4	-1
CCN(CC)S(=O)(=O)c1ccc(Cl)c(NC(=O)COc2ccc(OC)cc2)c1	8	-31*	1	1	3
COc1cccc(CNC(=O)c2cccc(-n3c(C)nc4cccnc43)c2C)c1	-1	-10	0	-2	6
O=C(NNC(=O)C1[C@H]2CCCC[C@@H]12)Nc1cccc2ccccc12 (stereo partly specified)	3	6	0	-2	4
COc1ccccc1NC(=S)N(Cc1cccnc1)Cc1ccccc1Cl	1	-13	0	-3	-1
CC(C)c1nn2c(=O)cc(COC(=O)c3cccs3)nc2s1	2	25	1	-3	1
CCc1ccc(Nc2n[n+](-c3ccccc3)c(-c3ccc(OC)c(Br)c3)s2)cc1	4	-10	0	5	0
CCOC(=O)[C@H]1[C@H]2COc3ccc(C)cc3[C@@H]2N2C(=O)c3cc(F)ccc3NC(=O)[C@@]12C	-2	-24	0	-6	6
CCCCc1ccc(NC(=O)CSC2=NN3CCCC(=O)N=C3S2)cc1	7	-11	-2	·	-25
